In all, about 18,000 sequences were measured (“log2 normalized intensity”: median about 0.36, highest 2% from about 7.3 on). Many of the other results were omitted from the sample, so the highest values are more common in it than they were.

This assay has as its target T1, HNF4alpha8 (COS-7 nuclear extract) (Homo sapiens, UniProt P41235-5 1-452).
T1 sequence: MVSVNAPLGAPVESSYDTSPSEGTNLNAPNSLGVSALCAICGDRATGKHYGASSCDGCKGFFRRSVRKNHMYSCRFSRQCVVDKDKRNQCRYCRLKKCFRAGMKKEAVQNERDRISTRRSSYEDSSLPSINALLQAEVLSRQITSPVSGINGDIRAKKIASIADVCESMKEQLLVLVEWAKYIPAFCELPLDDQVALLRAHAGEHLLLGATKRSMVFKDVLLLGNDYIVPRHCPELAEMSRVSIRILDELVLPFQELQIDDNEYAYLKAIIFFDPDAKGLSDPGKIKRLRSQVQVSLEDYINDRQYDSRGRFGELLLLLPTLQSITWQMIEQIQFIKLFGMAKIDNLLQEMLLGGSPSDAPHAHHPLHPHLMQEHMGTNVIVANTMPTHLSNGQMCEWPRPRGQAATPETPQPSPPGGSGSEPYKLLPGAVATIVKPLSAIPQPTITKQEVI
The assay is described as follows: protein-binding microarray; COS-7 nuclear extract on double-stranded Agilent 4x180k PBM; binding buffer, salt, pH and temperature not given in the material; high values mean tight binding. The following applies: chain copies: 2; label: 3' end of strand 1 on the slide; dsDNA, one strand shown. The gist of the method: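 COS-7 cells were transiently transfected by CaPO4 with an expression vector for a human HNF4α isoform, and nuclear extracts were prepared from them. The extracts were applied to a custom Agilent SurePrint G3 4x180k array of double-stranded ~60-nt oligonucleotides, with ~44,000 test sequences spotted in quadruplicate. An Agilent G2565CA scanner imaged bound HNF4α at 2-µm resolution. Binding signal is the background-corrected, normalized gProcessedSignal from Agilent software.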
Regarding “AAATGCTGATAATGATATGGACAATGAAATGCCTAGGGAGATTAGAGTATCGGTCGA”, the binding signal was 0.122 log2 normalized intensity.

With “TTCAAATTCTTTGCCATGACCTTTGAAGCCGCCTAGGGAGATTAGAGTATCGGTCGA”, the binding signal came out at 7.52 log2 normalized intensity.

On to “ACTTTGGGGAAATGACCTTTGTCCAGCTGTGCCTAGGGAGATTAGAGTATCGGTCGA”, for which the binding signal was 7.84 log2 normalized intensity.

As to “AAGACCCAAGGCGTATGAAGCTTTGACCCTGCCTAGGGAGATTAGAGTATCGGTCGA”, the binding signal worked out at 5.29 log2 normalized intensity.

For “AAGATTTATCAGGTCTTTCTTTCAGAACAGGCCTAGGGAGATTAGAGTATCGGTCGA”, the binding signal came out at 0.553 log2 normalized intensity.

“TTAGAGAAAGGGTCAAAGGTTAAGCCATTGGCCTAGGGAGATTAGAGTATCGGTCGA”: the binding signal amounted to 6.33 log2 normalized intensity.

Turning to “ACCCACCCACCTATGTCCTTATCCTCATTGGCCTAGGGAGATTAGAGTATCGGTCGA”, the binding signal stood at 0.831 log2 normalized intensity.

For the sequence “ACTCATTTCACATTGGTGCCCTTTGCCTTTGCCTAGGGAGATTAGAGTATCGGTCGA”, the binding signal was 4.99 log2 normalized intensity.

For “TCTTGGAATGTTGAACCTTTCTTTGTCTTTGCCTAGGGAGATTAGAGTATCGGTCGA”, the binding signal was 2.31 log2 normalized intensity.

For the sequence “CAGTGGACTTTGTCCTTCATCTATCTCCTTGCCTAGGGAGATTAGAGTATCGGTCGA”, the binding signal came to 5.95 log2 normalized intensity.

On to “GGTTCAAAGGTCATTTCTGCTTGCAACCAAGCCTAGGGAGATTAGAGTATCGGTCGA”, for which the binding signal is 5.81 log2 normalized intensity.

Take “CTATGGAACATGGACTTTGAACCTCTCTTCGCCTAGGGAGATTAGAGTATCGGTCGA”: the binding signal was found to be 9.09 log2 normalized intensity.

As for “TCTTTAGGCCAAACAAAAATATGGACTTTGGCCTAGGGAGATTAGAGTATCGGTCGA”, the binding signal is 6.57 log2 normalized intensity.

Take “TCACCTCGCTCCCCTCCTGTCAGTTTATTTGCCTAGGGAGATTAGAGTATCGGTCGA”: the binding signal turned out to be 2.3 log2 normalized intensity.

Consider “CCTTCCCTTTCATGTTGAACGTCTTCAGAAGCCTAGGGAGATTAGAGTATCGGTCGA”, for which the binding signal is 1.35 log2 normalized intensity.

On to “TTCCTCCAGCCTGTCGGAATTTGCCCTGTGGCCTAGGGAGATTAGAGTATCGGTCGA”, for which the binding signal is 5.15 log2 normalized intensity.

As for “TTGTTCAATAAGCAATACATTGAACTTTGAGCCTAGGGAGATTAGAGTATCGGTCGA”, the binding signal turned out to be 8.23 log2 normalized intensity.

Take “GAGTCCAAACTGGGACCTGTGACACTCTGCGCCTAGGGAGATTAGAGTATCGGTCGA”: the binding signal came out at 0.644 log2 normalized intensity.

As to “TGAGACTTTCCTGTTGGGGAGCAAAGGTTAGCCTAGGGAGATTAGAGTATCGGTCGA”, the binding signal is 6.1 log2 normalized intensity.

As for “TTAGCCCAGTGAGACCCATTTTGGACTTTGGCCTAGGGAGATTAGAGTATCGGTCGA”, the binding signal came out at 7.42 log2 normalized intensity.

Take “TGCTCACGTTTTCCTGCTGACCCTCTCCCCGCCTAGGGAGATTAGAGTATCGGTCGA”: the binding signal was 4.22 log2 normalized intensity.

On to “GTTAGAACAAAGTCCAAATTCCTAACTATGGCCTAGGGAGATTAGAGTATCGGTCGA”, for which the binding signal was found to be 4.38 log2 normalized intensity.

“GGGCCCTGACCTCAAGTGACCTTTGACCTCGCCTAGGGAGATTAGAGTATCGGTCGA”: the binding signal was 12 log2 normalized intensity.

In the case of “GCAGCTCTTTACAAAGCCCATGCTGGACCCGCCTAGGGAGATTAGAGTATCGGTCGA”, the binding signal amounted to 4.69 log2 normalized intensity.

“GAATGCAACCACACCAACATGGACTTTGTCGCCTAGGGAGATTAGAGTATCGGTCGA”: the binding signal came to 6.59 log2 normalized intensity.

As for “CTTCCAAGGCTGCAAGCAAACCTGCCCTTTGCCTAGGGAGATTAGAGTATCGGTCGA”, the binding signal amounted to 4.57 log2 normalized intensity.

Regarding “TCTTTTGACCTTTGCCTCATTCTTATTGCCGCCTAGGGAGATTAGAGTATCGGTCGA”, the binding signal is 5.61 log2 normalized intensity.

As for “TTATCATTACTTCTCAACTGATATGGCTCTGCCTAGGGAGATTAGAGTATCGGTCGA”, the binding signal was 0.393 log2 normalized intensity.

With “TCCTTTTATCTTACATGCCTTATCTGGTTCGCCTAGGGAGATTAGAGTATCGGTCGA”, the binding signal turned out to be 1.64 log2 normalized intensity.

Regarding “GTCACTGCTCAAAAACACTCAGTTAATTATGCCTAGGGAGATTAGAGTATCGGTCGA”, the binding signal amounted to -0.0424 log2 normalized intensity.

“ACAGAAGAAGGAAAAGGCCTGACCTTTGCCGCCTAGGGAGATTAGAGTATCGGTCGA”: the binding signal is 5.58 log2 normalized intensity.

Take “AGCAGATGGCCAGCCTTTGGACTTTGAACTGCCTAGGGAGATTAGAGTATCGGTCGA”: the binding signal came out at 11.2 log2 normalized intensity.

Regarding “CCCCACCCGCGGTCCGTCCCTCCTGGTCGAGCCTAGGGAGATTAGAGTATCGGTCGA”, the binding signal was determined as 3.57 log2 normalized intensity.

In the case of “GGGGAAATGACCTTTGTCCAGCTGTGCCGAGCCTAGGGAGATTAGAGTATCGGTCGA”, the binding signal was determined as 7.01 log2 normalized intensity.

Take “CTGGACTTTCCTTTGTTGGGAGACTTTTTAGCCTAGGGAGATTAGAGTATCGGTCGA”: the binding signal worked out at 1.45 log2 normalized intensity.

Consider “AAACAGACCTCTCTCTCCCCAGACAGCCACGCCTAGGGAGATTAGAGTATCGGTCGA”, for which the binding signal is 2.71 log2 normalized intensity.

Regarding “CGCATTTCTGCTTCTTCTCATTCTTGGAATGCCTAGGGAGATTAGAGTATCGGTCGA”, the binding signal was 1.49 log2 normalized intensity.

As for “TTTCTGTTTGTCTTACTGTGTTGTCGTATTGCCTAGGGAGATTAGAGTATCGGTCGA”, the binding signal came out at 2.11 log2 normalized intensity.

With “AAAGGCTGTCACACTTGCCCTTTGCCCTCAGCCTAGGGAGATTAGAGTATCGGTCGA”, the binding signal turned out to be 8.84 log2 normalized intensity.

For the sequence “TCACTGTAACCTTTGCCCCCCAAGTTGAAGGCCTAGGGAGATTAGAGTATCGGTCGA”, the binding signal stood at 7.68 log2 normalized intensity.

Turning to “CTTTGGACTTTCAAAAGTTAAGGTCAAGACGCCTAGGGAGATTAGAGTATCGGTCGA”, the binding signal came out at 2.78 log2 normalized intensity.

Take “GGTTCTTCCACGACTCCCCCGCTCACCCCTGCCTAGGGAGATTAGAGTATCGGTCGA”: the binding signal was 5.08 log2 normalized intensity.
